# Reference: PubChem BioAssay (NCATS)
# Results filed as inconclusive are left out. Activity calls are given as the source filed them. Unless noted, calls follow the shape of the dose curve; as a rule, active = well fitted curve in the direction sought with a large enough effect; inconclusive = small, poorly fitted or top-dose-only effect, or another doubt; inactive = no such curve, though single readings can be large; an effect the other way counts as inactive or inconclusive.
# Legend:
# [1] = target: Cytochrome P450 3A4 (Homo sapiens) (UniProt P08684); assay: qHTS Assay for Activators of Cytochrome P450 3A4 (AID 885); also: nearly all actives have a fitted effect of over 65% in size
# Procedure, shortened: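 Activators are scored by enhanced luminescence from CYP3A4 conversion of luciferin-PPXE (25uM, equal to KM) to luciferin, after 60 min at RT with an NADPH-regenerating system.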
# [2] = Confirmation and Secondary Assay for Modulators of Hemoglobin Beta Chain Splicing at IVS2 654 locus (AID 910);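 also: HeLa cells stably carrying EGFP split by mutant beta-globin IVS2-654 intron; % of control where 0% means no effect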
# Procedure, shortened: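 HeLa cells stably expressing EGFP interrupted by β-globin IVS2-654 intron, seeded overnight in Opti-MEM/2% FCS, then treated 2 days at 37 °C. Restored splicing read as total peak GFP intensity per well by laser scanning cytometry (488 nm excitation, 500–520 nm emission); 500 nM antisense PNA as control.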
# [3] = Confirmation and Secondary Assay for Modulators of Hemoglobin Beta Chain Splicing at IVS2 705 locus (AID 930);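 also: HeLa cells stably expressing the EGFP-705 splicing reporter; GFP fluorescence per well restored by corrected splicing of the IVS2-705 intron in EGFP; % of control where 0% means no effect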
# Procedure, shortened: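 Stable HeLa line with EGFP disrupted by mutant beta-globin intron 2 (705). Overnight attachment, then 2 days of compound at 37C, 5% CO2. Signal: peak GFP intensity summed over objects 5-250 µm.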
# [4] = qHTS Assay for Lipid Storage Modulators (AID 1519; calls by dose curve; as to activity change, negative = inhibition: % is scaled to controls: 0 for no effect and ±100 for the full control effect); settings: Drosophila S3 cells, BODIPY lipid droplet/cell ratio, laser cytometry, cells loaded with oleic acid; for activity change, negative = inhibition: at 57.5 µM (top of the series)
# Procedure, shortened: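 Cells seeded at 5,000 per well were treated with compounds over a concentration series and loaded with oleic acid (400 uM, as added). Lipid droplet fluorescence (488 nm excitation, 500-530 nm channel) was read by laser-scanning cytometry and normalized to 20 uM Triacsin C.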
# [5] = target: Cytochrome P450 2D6 (Homo sapiens) (UniProt P10635); assay: Cytochrome P450 family 2 subfamily D member 6 (CYP2D6) small molecule antagonists: luciferase biochemical (cell-free) qHTS assay (AID 1645840; active = well fitted curve in the direction sought with a large enough effect in the repeat runs; an effect the other way counts as inactive or inconclusive; also: nearly all actives have a fitted effect of over 55% in size; also: potency is read from the fitted curve at half-maximal effect; as to activity change, negative = inhibition: % is scaled to controls: 0 for no effect and ±100 for the full control effect)
# Procedure, shortened: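 P450-Glo CYP2D6 system: proluciferin substrate converted by enzyme to luciferin, read by luminescence proportional to activity. Enzyme-substrate mix with compound 10 min at room temperature, then NADPH regeneration 1 h before detection reagent.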
# [6] = measured here: cell count channel max response
# [7] = measured here: lipid channel max response
# Sequence of Cytochrome P450 3A4 (Homo sapiens) (P08684 whole entry, looked up): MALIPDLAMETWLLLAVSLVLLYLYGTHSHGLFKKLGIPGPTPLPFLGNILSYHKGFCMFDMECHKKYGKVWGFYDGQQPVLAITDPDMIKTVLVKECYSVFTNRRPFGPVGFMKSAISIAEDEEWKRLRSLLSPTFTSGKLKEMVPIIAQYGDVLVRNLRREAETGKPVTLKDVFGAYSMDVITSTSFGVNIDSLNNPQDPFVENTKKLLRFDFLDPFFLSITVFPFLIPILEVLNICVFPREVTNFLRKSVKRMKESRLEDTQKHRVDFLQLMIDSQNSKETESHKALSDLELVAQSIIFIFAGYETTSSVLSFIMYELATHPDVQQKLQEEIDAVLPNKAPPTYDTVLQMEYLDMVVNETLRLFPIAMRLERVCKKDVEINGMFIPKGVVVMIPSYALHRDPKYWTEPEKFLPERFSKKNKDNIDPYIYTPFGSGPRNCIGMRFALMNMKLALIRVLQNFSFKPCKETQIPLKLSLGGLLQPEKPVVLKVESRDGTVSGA
# Sequence of Cytochrome P450 2D6 (Homo sapiens) (P10635 whole entry, looked up): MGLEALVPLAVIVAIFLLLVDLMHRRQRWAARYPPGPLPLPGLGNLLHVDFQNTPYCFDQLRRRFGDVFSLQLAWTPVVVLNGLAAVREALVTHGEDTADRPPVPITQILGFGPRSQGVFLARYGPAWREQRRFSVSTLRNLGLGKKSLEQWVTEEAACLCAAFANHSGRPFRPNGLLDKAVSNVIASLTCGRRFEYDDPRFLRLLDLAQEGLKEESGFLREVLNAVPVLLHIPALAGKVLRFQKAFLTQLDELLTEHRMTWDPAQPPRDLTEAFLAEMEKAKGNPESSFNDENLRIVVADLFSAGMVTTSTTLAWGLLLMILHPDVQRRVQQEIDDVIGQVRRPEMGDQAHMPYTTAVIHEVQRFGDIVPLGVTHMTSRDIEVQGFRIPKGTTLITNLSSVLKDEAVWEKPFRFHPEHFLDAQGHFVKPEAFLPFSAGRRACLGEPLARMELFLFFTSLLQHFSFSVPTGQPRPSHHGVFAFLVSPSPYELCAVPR
smiles,measurement,setting,value
COc1cc(O)cc(/C=C/c2ccccc2)c1,Potency,[1],inactive
same,Potency,[2],inactive
same,Potency,[3],inactive
same,"activity change, negative = inhibition",[4],5.85% (inactive)
same,max response,[4]; [6],-8.15%
same,max response,[4]; [7],-0.333%
CC(=O)OCC(=O)[C@@]1(O)CCC2C3CC(C)C4=CC(=O)C=CC4(C)C3C(O)CC21C (some centres not stated),Potency,[1],inactive
same,Potency,[2],inactive
same,Potency,[3],inactive
same,"activity change, negative = inhibition",[4],2.16% (inactive)
same,max response,[4]; [6],-9.81%
same,max response,[4]; [7],-3.93%
O=c1c(O)c(-c2ccccc2)oc2cc(O)ccc12,Potency,[1],inactive
same,Potency,[2],inactive
same,Potency,[3],inactive
same,"activity change, negative = inhibition",[4],6.29% (inactive)
same,max response,[4]; [6],-1.89%
same,max response,[4]; [7],5.57%
COC(=O)CCC(C)C1CCC2C3C(O)C[C@@H]4CC(O)CC[C@@]4(C)C3CC(O)[C@]12C (some centres not stated),Potency,[2],inactive
same,Potency,[3],inactive
same,"activity change, negative = inhibition",[4],2.8% (inactive)
same,max response,[4]; [6],-0.322%
same,max response,[4]; [7],3.42%
CCCCCc1c2c(cc(O)c1C(=O)O)OC(=O)c1c(cc(OC)cc1C(=O)CCCC)O2,Potency,[2],inactive
same,Potency,[3],inactive
same,"activity change, negative = inhibition",[4],7.58% (inactive)
same,max response,[4]; [6],12.3%
same,max response,[4]; [7],21.9%
CC(C)=CCC/C(C)=C/COc1ccc2ccc(=O)oc2c1,Potency,[1],inactive
same,Potency,[2],inactive
same,Potency,[3],inactive
same,"activity change, negative = inhibition",[4],-1.25% (inactive)
same,max response,[4]; [6],27.3%
same,max response,[4]; [7],28.1%
CC(=O)OC1CCC2(C)C3=C(CCC2C1(C)C)[C@]1(C)CCC(C(C)CCC=C(C)C)[C@]1(C)CC3 (some centres not stated),Potency,[1],inactive
same,Potency,[2],inactive
same,Potency,[3],inactive
same,"activity change, negative = inhibition",[4],-0.993% (inactive)
same,max response,[4]; [6],20.7%
same,max response,[4]; [7],23.4%
CC1=C2C(=COC(C)C2C)C(=O)C(C(=O)O)=C1O (configuration not stated),Potency,[2],inactive
same,Potency,[3],inactive
same,"activity change, negative = inhibition",[4],4.18% (inactive)
same,max response,[4]; [6],-1.22%
same,max response,[4]; [7],4.23%
CCOC(=O)c1sc(NC(=O)c2c(-c3ccccc3)c(-c3ccccc3)nn(C)c2=O)nc1C,Potency,[5],inactive
COc1ccc2cc(Br)ccc2c1,Potency,[5],inactive
COc1cccc(-c2oc3ccc(C)cc3c(=O)c2O)c1,Potency,[5],7.56 µM (active)
CCOC(=O)N1CCc2c(sc3c2c(=O)n(Cc2ccccc2)c(=O)n3CC(=O)Nc2ccc(F)cc2)C1,Potency,[5],1.51 µM (active)
CCOc1ccccc1NC(=O)Cn1c(=O)n(CCC(=O)NCc2ccc3c(c2)OCO3)c(=O)c2ccccc21,Potency,[5],0.425 µM (active)
C=CCCCCCCCCCCCC(O)CC(O)COC(C)=O (configuration not stated),Potency,[2],inactive
same,Potency,[3],inactive
same,"activity change, negative = inhibition",[4],12.3% (inactive)
same,max response,[4]; [6],4.88%
same,max response,[4]; [7],15.5%
Cc1cn(C2CC(N=[N+]=[N-])C(CO)O2)c(=O)[nH]c1=O (configuration not stated),Potency,[2],inactive
same,Potency,[3],inactive
same,"activity change, negative = inhibition",[4],9.63% (inactive)
same,max response,[4]; [6],4.71%
same,max response,[4]; [7],18.1%
CC(=O)C1(O)Cc2c(O)c3c(c(O)c2C(OC2CC(N)C(O)C(C)O2)C1)C(=O)c1ccccc1C3=O (configuration not stated),Potency,[5],12 µM (active)
CN1CCCC1c1cccnc1 (configuration not stated),Potency,[2],inactive
same,Potency,[3],inactive
same,"activity change, negative = inhibition",[4],7.69% (inactive)
same,max response,[4]; [6],11.9%
same,max response,[4]; [7],23.7%
CC12CCC3(C)C(=CC(=O)[C@@H]4C5(C)CC[C@H](O[C@H]6O[C@H](C(=O)O)C(O)C(O)[C@H]6O[C@@H]6O[C@H](C(=O)O)C(O)C(O)C6O)C(C)(C)[C@@H]5CCC43C)[C@@H]1C[C@@](C)(C(=O)O)CC2 (some centres not stated),Potency,[5],inactive
Cc1cc(C)cc(NC(=O)Cn2c(=O)n(-c3ccc(C)c(C)c3)c(=O)c3oc4ccccc4c32)c1,Potency,[5],0.425 µM (active)
CNS(=O)(=O)c1ccc(Cc2c(-c3cccc(-c4ccccc4)c3)[nH]n(-c3nc(C(=O)O)cs3)c2=O)cc1,Potency,[5],26.8 µM (active)
Cc1onc(-c2c(F)cccc2Cl)c1C(=O)Cl,Potency,[5],inactive
CC(C)CCn1c(CN2CCN(C(=O)C(C)C)CC2)nc2c1c(=O)n(C)c(=O)n2C,Potency,[5],inactive
COc1ccc(-c2nc(SCC(=O)Nc3ccc4c(c3)OCO4)c(-c3ccc(OC)cc3)[nH]2)cc1,Potency,[5],5.35 µM (active)
CCC(C)C(=O)OC1CC(C)C=C2C=CC(C)C(CCC3CC(O)CC(=O)O3)C21 (configuration not stated),Potency,[2],inactive
same,Potency,[3],inactive
same,"activity change, negative = inhibition",[4],5.56% (inactive)
same,max response,[4]; [6],0.727%
same,max response,[4]; [7],5.38%
O=c1cc2nc(-c3cccs3)nc(SCCOc3ccc(Cl)cc3)n2[nH]1,Potency,[5],inactive
CN1N=C(N)c2cn([C@@H]3O[C@H](COP(=O)(O)O)[C@@H](O)[C@H]3O)c3ncnc1c23,Potency,[5],inactive
COc1cccc(C(=O)NC(c2ccc(Cl)cc2)c2cc(Cl)c3cccnc3c2O)c1 (configuration not stated),Potency,[5],inactive
CC1=C(C(=O)Nc2nnc(C)s2)C(c2ccccc2Cl)N=C(Nc2nc3ccccc3o2)N1 (configuration not stated),Potency,[5],inactive
CCc1ccc(C(=O)c2cn(CC(=O)Nc3ccc(OC)c(OC)c3)c3ccc(C)cc3c2=O)cc1,Potency,[5],inactive
COc1ccc(C(=O)Nc2ccc3oc(-c4ccc(OC)cc4)nc3c2)cc1,Potency,[5],inactive
Cc1[nH]n2c(=O)cc(-c3ccccc3Cl)nc2c1-c1ccccc1,Potency,[5],16.9 µM (active)
NCCOCCOCCOCCOCCN1CCN(C(c2ccc(Cl)cc2)c2ccc(Cl)cc2)CC1,Potency,[5],6.74 µM (active)
COc1ccc(NC(=O)Cn2cc(C(=O)c3cccs3)c3ccccc32)cc1,Potency,[5],2.68 µM (active)
NCCCCC(NC(CCc1ccccc1)C(=O)O)C(=O)N1CCCC1C(=O)O (configuration not stated),Potency,[2],inactive
same,Potency,[3],inactive
same,"activity change, negative = inhibition",[4],8.08% (inactive)
same,max response,[4]; [6],11.1%
same,max response,[4]; [7],24.7%
Cc1nn(CC(=O)NCCc2ccccc2)c(=O)c2c1sc1ccccc12,Potency,[5],12 µM (active)
COc1ccc(C(=O)NC(c2ccc(Cl)cc2)c2cc(Cl)c3cccnc3c2O)cc1 (configuration not stated),Potency,[5],inactive
COC(=O)c1ccc(C2C=C(c3ccc(Cl)cc3)Nc3nc4ccccc4n32)cc1 (configuration not stated),Potency,[5],3.38 µM (active)
COc1ccc(-c2nc3n(n2)C(c2ccc(OC)c(OC)c2)C(C(=O)Nc2cccnc2)=C(C)N3)cc1 (configuration not stated),Potency,[5],inactive
COc1ccc(Br)c2c1-c1nc(NC(=O)c3cccc(C)c3)sc1C2,Potency,[5],inactive
CC(=O)OC1CC[C@@]2(C)C3CC(=O)[C@]4(C)C(C(C)=O)=CCC4C3CC[C@H]2C1 (some centres not stated),Potency,[2],inactive
same,Potency,[3],inactive
same,"activity change, negative = inhibition",[4],-12.8% (inactive)
same,max response,[4]; [6],4.87%
same,max response,[4]; [7],-10%
OCCOCCOCCOCCOCCN1CCN(C(c2ccc(Cl)cc2)c2ccc(Cl)cc2)CC1,Potency,[5],8.49 µM (active)
CN1CCCC1CCO[C@@](C)(c1ccccc1)c1ccc(Cl)cc1 (some centres not stated),Potency,[2],inactive
same,Potency,[3],inactive
same,"activity change, negative = inhibition",[4],-9.48% (inactive)
same,max response,[4]; [6],-21.6%
same,max response,[4]; [7],-28.2%
